Structures are written as SMILES. Active and inactive are the calls of the source. Rule for the calls: active = hit-call score of the fitted dose curve at least 0.9, where 1 is the maximum; inactive = score below 0.9.

Read-out in one experiment: Glutamate-cysteine ligase regulatory (GCLM), GCLM (gene 2730)
The experiment is described as follows: LTEA_HepaRG_GCLM: Life Technologies and Expression Analysis (LTEA) Assay for Glutamate-cysteine ligase regulatory (GCLM) using HepaRG (AID 2283500). The following applies: mRNA level, 48 h; actives raise or lower the signal. The gist of the method:
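Cells were plated, cultured 48 h, switched to serum-free induction medium, then dosed in duplicate for 48 h at eight half-log concentrations up to 100 uM. RNA was then profiled by qRT-PCR; gain or loss versus DMSO was fitted.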
On to `CC(C)(O)C(=O)Nc1ccc([N+](=O)[O-])c(C(F)(F)F)c1`, for which the outcome was inactive.
The same measure, in the same setting: for `CCC(C)(CC)c1cc(NC(=O)c2c(OC)cccc2OC)on1` the value was “inactive”; for `Cc1ccccc1O`, “inactive”; for `CN(C)CCO`, “inactive”.
The same measure, in the same setting: for `Cc1ccccc1CO[C@@H]1C[C@@]2(C(C)C)CC[C@]1(C)O2` the value was “inactive”.
The same measure, in the same setting: for `Cc1cc(-c2ccc(N)c(C)c2)ccc1N` the value was “inactive”; for `c1cc2ccc3cccc4ccc(c1)c2c34`, “inactive”.
Consider `Oc1c(Cl)c(Cl)c(Cl)c(Cl)c1Cl`, for which the AC50 was 2.1 µM (active).
As to `O=NN(c1ccccc1)c1ccccc1`, the compound was called inactive.
Take `Clc1ccc(C(c2ccccc2Cl)C(Cl)(Cl)Cl)cc1` (centres undefined): the compound was classed as inactive.
On to `NS(=O)(=O)C(F)(F)C(F)(F)C(F)(F)C(F)(F)C(F)(F)C(F)(F)C(F)(F)C(F)(F)F`, for which the AC50 is 0.993 µM (active).
With `O=S(=O)(O)C(F)(F)C(F)(F)C(F)(F)C(F)(F)F`, the compound was called inactive.
On the same count and under the same terms, for `Nc1ccc(-c2ccc(N)cc2)cc1` the value was “inactive”; for `C=CC(N)=O`, “inactive”.
The same measure, in the same setting: the value for `CCOCCOC(C)=O` was “inactive”.
Turning to `O=C(O)C(F)(F)C(F)(F)C(F)(F)C(F)(F)C(F)(F)C(F)(F)C(F)(F)C(F)(F)F`, the AC50 was 77 µM (active).
With `CCCCCCCCCc1ccc(O)cc1`, the compound was classed as inactive.
On to `CO/C=C(/C(=O)OC)c1ccccc1COc1cccc(C(F)(F)F)n1`, for which the AC50 was 8.95 µM (active).
As for `ClC1=C(Cl)[C@]2(Cl)[C@@H]3[C@@H]4C[C@@H]([C@H]5O[C@@H]45)[C@@H]3[C@@]1(Cl)C2(Cl)Cl`, the outcome was inactive.
Same read-out and setting: for `Cc1ccccc1[N+](=O)[O-]` the value was “inactive”; for `Oc1ccc(Cl)cc1Cl`, “inactive”; for `Clc1ccc(C(Cl)(Cl)Cl)cc1`, “inactive”.
The same measure, in the same setting: the value for `C=CC(=O)NCNC(=O)C=C` was “inactive”; that for `C1CC2OC2CC1C1CO1` (centres undefined) was “inactive”.
Still for that read-out and setting: for `O=C(NC(=O)c1c(F)cccc1F)Nc1cc(Cl)c(OC(F)(F)C(F)F)c(Cl)c1` the value was “inactive”.
Turning to `O=C(NC(=O)c1cc(F)c(F)cc1Cl)Nc1cc(F)ccc1N1CCC(C(=O)O)CC1`, the compound was classed as inactive.
On the same count and under the same terms, the value for `ClC(Cl)=C(c1ccc(Cl)cc1)c1ccc(Cl)cc1` was “inactive”.
The same measure, in the same setting: the value for `CCC(C)(c1ccc(O)cc1)c1ccc(O)cc1` was “inactive”; that for `COS(=O)(=O)OC` was “inactive”.
As for `N#Cc1ccc(N(CC(N)=O)CC(F)(F)F)cc1C(F)(F)F`, the compound was called inactive.
The same measure, in the same setting: the value for `CCC(=O)O[C@H]1CC[C@H]2[C@@H]3CCC4=CC(=O)CC[C@]4(C)[C@H]3CC[C@]12C` was “inactive”; that for `CCCCCCCCOC(=O)c1ccccc1C(=O)OCCCCCCCC` was “inactive”.

Read-out in a further experiment: Glutathione S-transferase M3 (GSTM3), GSTM3 (gene 2947)
The experiment in a line: LTEA_HepaRG_GSTM3: Life Technologies and Expression Analysis (LTEA) Assay for Glutathione S-transferase M3 (GSTM3) using HepaRG (AID 2283501). The conditions noted are these: mRNA level, 48 h; actives raise or lower the signal. The gist of the method: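 GSTM3 transcript levels came from Fluidigm TaqMan qRT-PCR normalized to three housekeeping genes, fitted in both directions against DMSO. HepaRG cultures received chemicals for 48 h in serum-free induction medium (0.5% DMSO), 8 half-log concentrations up to 100 uM, duplicate.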
`Cc1ccccc1O`: the compound was classed as inactive.
The same measure, in the same setting: for `Cc1ccccc1CO[C@@H]1C[C@@]2(C(C)C)CC[C@]1(C)O2` the value was “inactive”; for `Cc1cc(-c2ccc(N)c(C)c2)ccc1N`, “inactive”; for `c1cc2ccc3cccc4ccc(c1)c2c34`, “inactive”.
Turning to `Clc1ccc(C(c2ccccc2Cl)C(Cl)(Cl)Cl)cc1` (centres undefined), the compound was classed as inactive.
Same read-out and setting: the value for `ClC1=C(Cl)[C@]2(Cl)[C@@H]3[C@@H]4C[C@@H]([C@H]5O[C@@H]45)[C@@H]3[C@@]1(Cl)C2(Cl)Cl` was “inactive”.
The same measure, in the same setting: the value for `C=CC(=O)NCNC(=O)C=C` was “inactive”; that for `O=C(NC(=O)c1c(F)cccc1F)Nc1cc(Cl)c(OC(F)(F)C(F)F)c(Cl)c1` was “inactive”; that for `COS(=O)(=O)OC` was “inactive”.
The same measure, in the same setting: for `N#Cc1ccc(N(CC(N)=O)CC(F)(F)F)cc1C(F)(F)F` the value was “inactive”.
With `CCC(=O)O[C@H]1CC[C@H]2[C@@H]3CCC4=CC(=O)CC[C@]4(C)[C@H]3CC[C@]12C`, the outcome was inactive.

Read-out in the next experiment: Heat shock 70 kDa protein 1 (HSPA1A), gene 3303
The experiment in a line: LTEA_HepaRG_HSPA1A: Life Technologies and Expression Analysis (LTEA) Assay for Heat shock 70 kDa protein 1 (HSPA1A) using HepaRG (AID 2283502). The conditions noted are these: mRNA level, 48 h; actives raise or lower the signal. The gist of the method: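 Readout is HSPA1A transcript level by microfluidic qRT-PCR, normalized to three housekeeping genes and analysed for gain or loss of signal relative to 0.5% DMSO. Human HepaRG cultures received test chemicals for 48 h at up to 100 uM.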
As to `CC(C)(O)C(=O)Nc1ccc([N+](=O)[O-])c(C(F)(F)F)c1`, the outcome was inactive.
With `CCC(C)(CC)c1cc(NC(=O)c2c(OC)cccc2OC)on1`, the result was inactive.
In the case of `Cc1ccccc1O`, the call was inactive.
Turning to `CN(C)CCO`, the outcome was inactive.
Consider `Cc1ccccc1CO[C@@H]1C[C@@]2(C(C)C)CC[C@]1(C)O2`, for which the AC50 was 50 µM (active).
Turning to `Cc1cc(-c2ccc(N)c(C)c2)ccc1N`, the outcome was inactive.
Still for that read-out and setting: for `c1cc2ccc3cccc4ccc(c1)c2c34` the value was “inactive”.
For `Oc1c(Cl)c(Cl)c(Cl)c(Cl)c1Cl`, the AC50 is 6.34 µM (active).
As for `O=NN(c1ccccc1)c1ccccc1`, the result was inactive.
In the case of `Clc1ccc(C(c2ccccc2Cl)C(Cl)(Cl)Cl)cc1` (centres undefined), the AC50 is 12 µM (active).
`NS(=O)(=O)C(F)(F)C(F)(F)C(F)(F)C(F)(F)C(F)(F)C(F)(F)C(F)(F)C(F)(F)F`: the AC50 is 75.5 µM (active).
Consider `O=S(=O)(O)C(F)(F)C(F)(F)C(F)(F)C(F)(F)F`, for which the result was inactive.
As for `Nc1ccc(-c2ccc(N)cc2)cc1`, the result was inactive.
The same measure, in the same setting: for `C=CC(N)=O` the value was “inactive”; for `CCOCCOC(C)=O`, “inactive”; for `CCCCCCCCCc1ccc(O)cc1`, “inactive”.
As to `CO/C=C(/C(=O)OC)c1ccccc1COc1cccc(C(F)(F)F)n1`, the compound was called inactive.
Same read-out and setting: the value for `ClC1=C(Cl)[C@]2(Cl)[C@@H]3[C@@H]4C[C@@H]([C@H]5O[C@@H]45)[C@@H]3[C@@]1(Cl)C2(Cl)Cl` was “inactive”.
Same read-out and setting: the value for `Cc1ccccc1[N+](=O)[O-]` was “inactive”; that for `Oc1ccc(Cl)cc1Cl` was “inactive”.
Same read-out and setting: for `Clc1ccc(C(Cl)(Cl)Cl)cc1` the value was “inactive”; for `C=CC(=O)NCNC(=O)C=C`, “inactive”.
As for `C1CC2OC2CC1C1CO1` (centres undefined), the compound was called inactive.
`O=C(NC(=O)c1c(F)cccc1F)Nc1cc(Cl)c(OC(F)(F)C(F)F)c(Cl)c1`: the compound was called inactive.
The same measure, in the same setting: for `O=C(NC(=O)c1cc(F)c(F)cc1Cl)Nc1cc(F)ccc1N1CCC(C(=O)O)CC1` the value was “inactive”; for `ClC(Cl)=C(c1ccc(Cl)cc1)c1ccc(Cl)cc1`, “inactive”.
On the same count and under the same terms, for `CCC(C)(c1ccc(O)cc1)c1ccc(O)cc1` the value was “inactive”; for `COS(=O)(=O)OC`, “inactive”; for `N#Cc1ccc(N(CC(N)=O)CC(F)(F)F)cc1C(F)(F)F`, “inactive”.
For the compound `CCC(=O)O[C@H]1CC[C@H]2[C@@H]3CCC4=CC(=O)CC[C@]4(C)[C@H]3CC[C@]12C`, the call was inactive.
Still for that read-out and setting: for `CCCCCCCCOC(=O)c1ccccc1C(=O)OCCCCCCCC` the value was “inactive”.
